Results reported in PubChem BioAssay (Tox21).
Inconclusive results are not listed. Where a call stands in place of a potency, no number is given. Calls of active or inactive are those of the source. The call rests on the fitted dose curve; in most records, active means well fitted cell-killing curve with a large enough effect in the repeat runs; inconclusive means weak or mixed curves, or effect the other way; inactive means flat fitted curve, though single readings scatter.

Columns and labels:
[1] = cAMP Responsive Elements (CRE) small molecule antagonists, cell-based qHTS assay: qHTS cell viability counter screen (AID 2060913); settings: CRE-bla HEK293T viability, CellTiter-Glo luminescence, 5 h; series mostly up to 92.4 µM; further: nearly all actives have a fitted effect of over 40% in size
Procedure, shortened: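 Viability of NKH477-stimulated (0.25 uM final) CRE-bla HEK293T cells is measured by CellTiter-Glo luminescence following 3 hrs compound exposure at 37 C.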

[2] = cAMP Responsive Elements (CRE) small molecule agonists, cell-based qHTS assay: qHTS cell viability counter screen (AID 2060914); settings: CRE-bla HEK293T viability, CellTiter-Glo luminescence, 5 h; series mostly up to 92.4 µM; further: nearly all actives have a fitted effect of over 50% in size
Procedure, shortened: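 Cytotoxicity was measured as ATP luminescence (CellTiter-Glo, 30 min at room temperature) in the same wells as the CRE-bla FRET read-out. HEK293T CRE-bla cells had 3 h compound exposure at 37C/5% CO2.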
Potency means the concentration at half of the fitted maximal effect.

Structure (SMILES)	Potency [1]	Potency [2]
CCS(=O)(=O)CCSP(=O)(OC)OC	inactive	inactive
CC(C)(Cl)Cl	inactive	inactive
OCC(Br)CBr (stereo unspecified)	inactive	inactive
Cc1ccc(N)c(N)c1	inactive	inactive
OC(Cc1ccccc1Cl)(Cn1cncn1)C1(Cl)CC1 (stereo unspecified)	inactive	inactive
COc1cc(CC(C)N)c(OC)cc1Br (stereo unspecified)	inactive	inactive
O=C(CBr)Nc1ccc(Cl)cc1C(=O)c1ccccc1F	inactive	inactive
CN(C)c1ccc(N=O)cc1	inactive	inactive
O=C(NC(=O)c1c(F)cccc1F)Nc1cc(Cl)c(OC(F)(F)C(F)C(F)(F)F)cc1Cl (stereo unspecified)	inactive	inactive
O=C(N/N=C/c1ccc([N+](=O)[O-])o1)c1cc([N+](=O)[O-])cc([N+](=O)[O-])c1O	inactive	inactive
COP(=O)(OC)OC(Br)C(Cl)(Cl)Br (stereo unspecified)	inactive	inactive
C=CC(=O)OCC	inactive	inactive
CC[N+]1(CC)CCC(OC(=O)C(O)(c2ccccc2)c2ccccc2)C1 (stereo unspecified)	inactive	inactive
CC(=O)NC1CCSC1=O (stereo unspecified)	inactive	inactive
CCC(=O)Nc1ccc(Cl)c(Cl)c1	inactive	inactive
CCn1cc[n+](C)c1	inactive	inactive
CCN(CC)CCc1c[nH]c2ccccc12	inactive	inactive
Cc1coc2c1CCC(C)C2 (stereo unspecified)	inactive	inactive
CCOc1cc(C=O)ccc1O	inactive	inactive
O=C(O)C1C2CCC(O2)C1C(=O)O (stereo unspecified)	inactive	inactive

Structure (SMILES)	Potency [1]	Potency [2]
NC(=O)c1cc([N+](=O)[O-])cc([N+](=O)[O-])c1	inactive	inactive
Clc1ccccc1-c1ccccc1Cl	inactive	inactive
C=CCC1([C@H](C)CCC)C(=O)NC(=O)NC1=O	inactive	inactive
CCOP(=S)(OCC)Oc1cc(C)nc(N(CC)CC)n1	inactive	inactive
C[C@]12CC[C@H]3[C@@H](CC[C@@]45O[C@@H]4C(O)=C(C#N)C[C@]35C)[C@@H]1CC[C@@H]2O	inactive	inactive
CCOC(=O)N(C)C(=O)CSP(=S)(OCC)OCC	inactive	inactive
CCC(COC(=O)c1cc(OC)c(OC)c(OC)c1)(c1ccccc1)N(C)C (stereo unspecified)	inactive	inactive
Cc1cc(-c2cc(C)c(N)c(C)c2)cc(C)c1N	inactive	inactive
CCCCNC(=O)OCC#CI	inactive	inactive
CCCCC(CC)COC(=O)OOC(C)(C)C (stereo unspecified)	inactive	inactive
C=CC(=O)N(C)C	inactive	inactive
CC1(C)CON(Cc2ccccc2Cl)C1=O	inactive	inactive
C=CCN(CC=C)C(=O)C(Cl)Cl	inactive	inactive
CCNc1nc(Cl)nc(NC(C)(C)C)n1	inactive	inactive
O=NN1CCN(N=O)CC1	inactive	inactive
c1ccc(OCC2CO2)cc1 (stereo unspecified)	inactive	inactive
O=C(O)COc1cc(Cl)c(Cl)cc1Cl	inactive	inactive
CC(=NC#N)N(C)Cc1ccc(Cl)nc1	inactive	inactive
C#CC1(O)CCCCC1	inactive	inactive
CCCC[N+](=O)[O-]	inactive	inactive

Structure (SMILES)	Potency [1]	Potency [2]
Nc1cc(Cl)cc(Cl)c1	inactive	inactive
Cc1nc(N)nc(N)n1	inactive	inactive
ClC(Cl)=C(Cl)C(Cl)=C(Cl)Cl	inactive	inactive
Cc1ccccc1O	inactive	inactive
CCOC(=O)C(Cl)C(C)=O (stereo unspecified)	inactive	inactive
CCOCCOC(C)=O	inactive	inactive
CC1CC(=O)O1 (stereo unspecified)	inactive	inactive
COc1ccc(Cc2nccc3cc(OC)c(OC)cc23)cc1OC	inactive	inactive
CCCCCCCCCCCCCC[P+](CCCCCC)(CCCCCC)CCCCCC (tested in a mixture with another compound)	24.3 µM (active)	21.7 µM (active)
C(COCC1CO1)OCC1CO1 (stereo unspecified)	inactive	inactive
O=C1C(Cl)C(CCl)CN1c1cccc(C(F)(F)F)c1 (stereo unspecified)	inactive	inactive
c1nc[nH]n1	inactive	inactive
O=[N+]([O-])c1ccc2ccc3cccc4ccc1c2c34	inactive	inactive
CCOP(=S)(OCC)Oc1ncn(-c2ccccc2)n1	inactive	inactive
NCCc1ccc(O)cc1	inactive	inactive
BrCC(Br)c1ccccc1 (stereo unspecified)	inactive	inactive
CCCCCCCCCCCOC(=O)c1ccccc1C(=O)OCCCCCCCCCCC	inactive	inactive
CC(=O)OC1(c2ccccc2)CCN(CCc2ccccc2)CC1	inactive	inactive
